An excerpt weighted towards active compounds, which were near 2.6% of everything screened.
Cruzain inh noDet: qHTS Assay for Promiscuous and Specific Inhibitors of Cruzain (without detergent). Cruzipain (Trypanosoma cruzi), P25779. purified cruzain, Z-FR-AMC fluorescence, no detergent. Potency, µM, for inactives: max response, negative = inhibition, most hits filed as inhibitors. 2.3% of 200,000 active. AID 1476, 2009;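 further: plate controls were enzyme without inhibitor for no effect and buffer without enzyme for full effect; nearly all actives have a fitted effect of over 40% in size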
Target sequence (P25779 123-467 limits assumed): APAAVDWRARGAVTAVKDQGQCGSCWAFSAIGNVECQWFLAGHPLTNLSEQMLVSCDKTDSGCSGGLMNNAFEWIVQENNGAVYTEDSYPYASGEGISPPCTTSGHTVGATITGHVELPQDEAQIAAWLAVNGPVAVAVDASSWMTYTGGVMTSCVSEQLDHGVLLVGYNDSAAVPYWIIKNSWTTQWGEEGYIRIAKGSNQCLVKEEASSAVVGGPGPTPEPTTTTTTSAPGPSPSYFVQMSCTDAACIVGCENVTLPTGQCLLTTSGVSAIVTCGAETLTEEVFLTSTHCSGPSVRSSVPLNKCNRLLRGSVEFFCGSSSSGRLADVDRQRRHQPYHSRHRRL
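Purified cruzain at 1.5 nM, pre-incubated 15 min with compound at room temperature in 100 mM sodium acetate pH 5.5, 5 mM DTT, 0.00005% Triton X-100. Reaction started with 2 uM Z-FR-AMC; AMC fluorescence increase over 60 s gives rate.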
Cruzain Triton: qHTS Assay for Promiscuous and Specific Inhibitors of Cruzain (with detergent); purified cruzain, Z-FR-AMC fluorescence, 0.01% Triton; 0.43% of 200,000 active; Potency, µM, inactives show max response, negative = inhibition, actives largely listed as inhibitors; AID 1478, 2009; Cruzipain (Trypanosoma cruzi), P25779;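 further: plate controls were neutral wells for no effect and buffer without enzyme for full effect; nearly all actives have a fitted effect of over 40% in size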
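Cruzain (1.5 nM) preincubated 15 min at RT with compound in 100 mM sodium acetate pH 5.5, 5 mM DTT, 0.01% Triton X-100. Reaction started with 2 uM Z-FR-AMC; AMC fluorescence (ex 360/em 450 nm) change over 60 s gave rate.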
The depositor's hits bear a star. The call rests on the fitted dose curve; in most records, active means well fitted curve in the direction sought with a large enough effect; inconclusive means small, poorly fitted or top-dose-only effect, or another doubt; inactive means no such curve, though single readings can be large; an effect the other way counts as inactive or inconclusive. Potency means the concentration at half of the fitted maximal effect.

Cc1ccc(NC(=O)CC2S/C(=N/N=C/C=C/c3ccccc3)NC2=O)cc1Cl (stereo unspecified) was read as Cruzain inh noDet 5µM* and Cruzain Triton -2%.
CCc1nc2cccnc2n1-c1ccc(CC(=O)Nc2ccccc2Cl)cc1 was read as Cruzain inh noDet 1% and Cruzain Triton 13µM*.
Cc1nc2ccccc2n1CCc1nc2c3ccccc3nc(SCC(=O)Nc3ccc(C(C)C)cc3)n2n1 was read as Cruzain inh noDet -5% and Cruzain Triton -1%.
`Cc1ccc(NC(=O)C2CCC(CNS(=O)(=O)c3ccc4c(c3)CCCC(=O)N4)CC2)c(C)c1` (stereo unspecified) gave Cruzain inh noDet 5% and Cruzain Triton 0%.
O=C(CNC(=O)C1CCCCC1)Nc1ccccc1Cl was read as Cruzain inh noDet 4% and Cruzain Triton -2%.
For Cc1ccc2[nH]c(=O)c(CN(Cc3cccs3)Cc3nnnn3CC3CCCO3)cc2c1 (stereo unspecified) the results were Cruzain inh noDet inconclusive and Cruzain Triton 1%.
For Cc1ccccc1CSc1nnc(NC(=O)C2COc3ccccc3O2)s1 (stereo unspecified) the results were Cruzain inh noDet inconclusive and Cruzain Triton -4%.
Screening CCOC(=O)CNC(=O)O[C@H]1C(=O)c2cc(OC)ccc2O[C@@H]1c1ccc(OC)c(Br)c1 returned Cruzain inh noDet 13µM* and Cruzain Triton -1%.
`CC(C)COC(=O)c1ccccc1C(=O)OCC(C)C` gave Cruzain inh noDet -1% and Cruzain Triton 1%.
`N[C@@H](Cc1ncccn1)C(=O)O` gave Cruzain inh noDet -8% and Cruzain Triton 0%.
For Cc1cccc(NC(=O)CSc2nnc(NC(=O)CN3CCCCC3)s2)c1 the results were Cruzain inh noDet -14% and Cruzain Triton -4%.
Screening Cc1ccc2nc(NC(=O)C3CCN(S(=O)(=O)c4cc([N+](=O)[O-])ccc4Cl)CC3)sc2c1 returned Cruzain inh noDet 32µM* and Cruzain Triton -3%.
For CCc1ccc(CNC(=O)c2nn(-c3ccc(OC)c(Cl)c3)c(=O)c3c2c2ccccc2n3C)cc1 the results were Cruzain inh noDet 4% and Cruzain Triton -1%.
Screening O=C(CNC(=O)C1CCCCC1)Nc1ccc(Cl)cc1 returned Cruzain inh noDet -2% and Cruzain Triton 2%.
Screening Cc1ccc2c(CNC3CCCCC3)c(C(=O)O)n(Cc3ccc(F)cc3)c2c1 returned Cruzain inh noDet 0% and Cruzain Triton 0%.
Cc1cc(C=O)c(C)n1-c1ccc(Oc2ccc([N+](=O)[O-])cn2)cc1 was read as Cruzain inh noDet -10% and Cruzain Triton -4%.
CCCCc1cc(=O)oc2c(CN3CCCC3)c(O)ccc12 was read as Cruzain inh noDet inconclusive and Cruzain Triton 25µM*.
For O=C(Nc1ccccc1Br)C1CCCN(S(=O)(=O)c2cccc3nsnc23)C1 (stereo unspecified) the results were Cruzain inh noDet -2% and Cruzain Triton -4%.
Screening CCN1/C(=C2\SC(=S)N(Cc3ccccc3)C2=O)Sc2ccccc21 returned Cruzain inh noDet 10µM* and Cruzain Triton -8%.
`O=[N+]([O-])c1cc2c(c(CSc3nnc4ccccn34)c1)OCOC2` gave Cruzain inh noDet 0% and Cruzain Triton -3%.
Screening Cc1ccccc1NC(=O)COC(=O)CNC(=O)c1sc2ccccc2c1Cl returned Cruzain inh noDet 3.2µM* and Cruzain Triton 7.9µM*.
For Cc1cc(C)nc(/N=C(/NC(=O)Nc2ccc(Cl)c(Cl)c2)Nc2cccc(Cl)c2)n1 the results were Cruzain inh noDet 7.9µM* and Cruzain Triton 0%.
CCc1cc2c(=O)[nH]c(Cc3ccccc3)nc2s1 was read as Cruzain inh noDet inconclusive and Cruzain Triton -2%.
COc1ccc(-c2nc(-c3cccc(C)c3)[nH]c(=O)c2C#N)cc1 was read as Cruzain inh noDet 10µM* and Cruzain Triton -3%.
`CCc1ccc(-c2nc(NC(=S)NC(=O)c3cccs3)sc2C)cc1` gave Cruzain inh noDet 4µM* and Cruzain Triton 3%.
Screening O=C(Nc1ccc(Br)cc1)c1cccc(C(=O)Nc2ccc(Br)cc2)c1 returned Cruzain inh noDet -14% and Cruzain Triton 0%.
CC(=O)c1cccc(Nc2c3c(nc4nc(-c5cccs5)nn24)CCCC3)c1 was read as Cruzain inh noDet -8% and Cruzain Triton -5%.
CCOC(=O)C(Cc1ccc(O)cc1)NC(=O)CNC(=O)C(CC(C)C)NC(=O)OC(C)(C)C (stereo unspecified) was read as Cruzain inh noDet 10µM* and Cruzain Triton 13µM*.
Screening CC(C)n1cc(/C=N\NC(=O)c2cc3c(ccc4ccccc43)o2)c2ccccc21 returned Cruzain inh noDet 5µM* and Cruzain Triton -19%.
CC(C)Nc1cc(N2CCN(C3CCCCC3)CC2)c2noc3c2c1C(=O)c1ccccc1-3 was read as Cruzain inh noDet -8% and Cruzain Triton 0%.
CCOc1ccc(Nc2c(S(=O)(=O)c3ccccc3)cnc3ccc(CC)cc23)cc1 was read as Cruzain inh noDet 8% and Cruzain Triton -3%.
For Cc1ccc2c(CC(=O)N3CCc4ccccc43)coc2c1 the results were Cruzain inh noDet 0% and Cruzain Triton -10%.
`CCOc1ccc(C(=O)NCC(c2ccc3c(c2)OCO3)N2CCN(c3ccc(F)cc3)CC2)cc1` (stereo unspecified) gave Cruzain inh noDet -4% and Cruzain Triton 0%.
For CCc1nnc(NS(=O)(=O)c2ccc(NC(=S)Nc3ccc(F)cc3)cc2)s1 the results were Cruzain inh noDet 12% and Cruzain Triton -4%.
O=C(CSc1nc(-c2ccccc2)cs1)Nc1nccs1 was read as Cruzain inh noDet 25µM* and Cruzain Triton 5%.
For COc1ccc(C)cc1NC(=O)c1ccc2c(c1)N(Cc1cccc(Cl)c1)C(=O)c1ccccc1S2=O (stereo unspecified) the results were Cruzain inh noDet -2% and Cruzain Triton -1%.
For COc1ccc(N=C2NN=C(c3ccc4c(c3)OCCO4)CS2)cc1 the results were Cruzain inh noDet 25µM* and Cruzain Triton -3%.
Screening Cc1ccc(N2CCN(C(=O)Cn3ncc4c([nH]c5ccc(C)cc54)c3=O)CC2)c(C)c1 returned Cruzain inh noDet 10% and Cruzain Triton 0%.
`CCOc1ccccc1NC(=O)C1CCN(S(=O)(=O)c2ccc3[nH]c4c(c3c2)CCCCC4)CC1` gave Cruzain inh noDet 13µM* and Cruzain Triton -2%.
`CC(=O)N[C@H](c1ccccc1)[C@@]1(C)C[C@@H]1[C@@H](C)C(=O)Nc1ccc2ccccc2c1` gave Cruzain inh noDet -4% and Cruzain Triton -4%.
Screening Cc1ccccc1NC(=O)c1ccc(F)c(S(=O)(=O)N2CCN(c3ccccc3F)CC2)c1 returned Cruzain inh noDet -28% and Cruzain Triton 1%.
O=C(NCCc1ccccc1)c1cc(-c2ccc(Cl)c(Cl)c2)on1 was read as Cruzain inh noDet 0% and Cruzain Triton -2%.
Screening CCOC(=O)c1[nH]c2ccccc2c1NC(=O)c1ccc(C)c(C)c1 returned Cruzain inh noDet -1% and Cruzain Triton -6%.
`CCOC(=O)CC1C(=O)NCCN1C(=O)c1cc2c(=O)n3cccc(C)c3nc2s1` (stereo unspecified) gave Cruzain inh noDet 8% and Cruzain Triton -19%.
COc1ccccc1NC(=O)c1ccc(S(=O)(=O)N2CCCC2)cc1 was read as Cruzain inh noDet -1% and Cruzain Triton -1%.

Screens: PubChem BioAssay, National Center for Advancing Translational Sciences (NCATS)
